Outcome and AC50 data for 12 compounds are collected here from PubChem BioAssay (EPA / NIEHS).

SMILES strings stand for the structures. Activity calls are given as the source filed them. Rule for the calls: active = hit-call score of the fitted dose curve at least 0.9, where 1 is the maximum; inactive = score below 0.9.

Read-out in one test: Decorin, DCN (gene 1634)
Briefly: BSK_MyoF_Decorin: BioMAP Diversity Plus: MyoF Assay for Decorin Biomarker Activity (AID 2284265). As to conditions: primary human lung fibroblasts. In a few lines: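 ELISA readout of decorin, 24 h post-dosing; primary human lung fibroblast (MyoF) culture; gain-of-signal fit vs DMSO baseline.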

The nature of test [1]: BSK_MyoF_SRB: Viability Assessment in the BioMAP Diversity Plus: MyoF Assay (AID 2284267).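 Note: total protein by SRB absorbance in parallel cultures as cytotoxicity measure; cells assessed 24 h after compound addition.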 The following applies: primary human lung fibroblasts. A digest of the protocol:
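In this viability endpoint, fibroblasts from human lung are treated for 24 h, TCA-fixed, SRB-stained (0.1%) and read at 560 nm. Gain of signal relative to DMSO defines activity.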

Read-out in test [2]: Matrix Metallopeptidase 1 (MMP1), MMP1 (gene 4312)
Briefly: BSK_MyoF_MMP1: BioMAP Diversity Plus: MyoF Assay for Matrix Metallopeptidase 1 (MMP1) Biomarker Activity (AID 2284268). As to conditions: primary human lung fibroblasts. In a few lines: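 Cells: human lung fibroblasts. Exposure: 24 h chemical dosing. Detection: ELISA for MMP1. Analysis: upward fitting against DMSO negative control.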

Read-out in test [3]: TIMP metallopeptidase inhibitor 1 (TIMP1), TIMP1 (gene 7076)
The test can be described thus: BSK_MyoF_TIMP1: BioMAP Diversity Plus: MyoF Assay for TIMP metallopeptidase inhibitor 1 (TIMP1) Biomarker Activity (AID 2284269). As to conditions: primary human lung fibroblasts. A digest of the protocol:
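ELISA read-out of TIMP-1 from primary human lung fibroblast cultures 24 h after compound dosing; gain of signal relative to DMSO vehicle baseline defines activity.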

Test [4] can be described thus: IUF_NPC2c_oligodendrocyte_migration_120hr: Leibniz Research Institute for Environmental Medicine (IUF) 120-hour Neural Progenitor Cell Migration Assay for Oligodendrocyte Migration (NPC2c) (AID 2284297).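 Note: O4-positive oligodendrocyte migration distance divided by radial glia migration distance.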 A digest of the protocol:
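hNPC spheres (GW 16-19 cortex), PDL/laminin, DMEM/F12 3:1 + 1% N2, 37C. Dosing day 0–5, half feed day 3, DMSO ≤0.1%. Fixed 120 h; O4 ICC + Hoechst, HCI. Readout: mean oligodendrocyte distance from sphere edge / radial glia distance.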

Test [5] can be described thus: IUF_NPC2a_radial_glia_migration_120hr: Leibniz Research Institute for Environmental Medicine (IUF) 120-hour Neural Progenitor Cell Migration Assay for Radial Glia Migration (NPC2a) (AID 2284298). A digest of the protocol:
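Hoechst-stained nuclei imaged at 120 h; algorithm maps sphere core by densest nuclei, sets migration edge at density threshold, gives radial glia migration distance (um) per well vs DMSO. hNPC spheres (0.3 mm), PDL/laminin, DMEM/F12 3:1 + 1% N2.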

Test [6] is described as follows: IUF_NPC2a_radial_glia_migration_72hr: Leibniz Research Institute for Environmental Medicine (IUF) 72-hour Neural Progenitor Cell Migration Assay for Radial Glia Migration (NPC2a) (AID 2284299). In a few lines: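 Spheres of human primary neural progenitors migrate on poly-D-lysine/laminin under compound exposure at 37C, 5% CO2. The 72 h radial glia migration distance comes from brightfield images, measured manually.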

Test [7] is described as follows: IUF_NPC2b_neuronal_migration_120hr: Leibniz Research Institute for Environmental Medicine (IUF) 120-hour Neural Progenitor Cell Migration Assay for Neuron Migration (NPC2b) (AID 2284300). In a few lines: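 hNPC spheres, PDL/laminin, DMEM:F12 3:1 + 1% N2, 37C/5% CO2; 7 concentrations + solvent control (DMSO ≤0.1%), 5 d exposure, half-feed day 3. Fix 120 h, TUBB3 ICC, HCI: mean neuron migration distance ÷ glia distance.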

The nature of test [8]: IUF_NPC3_neuronal_differentiation_120hr: Leibniz Research Institute for Environmental Medicine (IUF) 120-hour Neuronal Differentiation Assay (NPC3) (AID 2284301). In a few lines: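 Value is percent TUBB3-positive neurons among Hoechst-stained nuclei in the migration area, scored by trained CNN after 120 h differentiation. Primary hNPC spheres on poly-D-lysine/laminin, N2 medium, continuous dosing from day 0, half-refeed day 3; DMSO reference.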

Read-out in test [9]: Intercellular Adhesion Molecule 1 (ICAM1), ICAM1 (gene 3383)
Briefly: BSK_BE3C_ICAM1: BioMAP Diversity Plus: BE3C Assay for Intercellular Adhesion Molecule 1 (ICAM1) Biomarker Activity (AID 2284278).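 Note: cell-surface ICAM-1 protein level quantified by ELISA.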 As to conditions: primary human bronchial epithelial cells. A digest of the protocol:
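hu bronchial epithelial primary cells, 24 h cpd exposure, ICAM-1 ELISA; gain-of-signal fit vs DMSO baseline.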

Read-out in test [10]: Interferon-inducible T-cell alpha chemoattractant (ITAC), CXCL11 (gene 6373)
The test can be described thus: BSK_BE3C_ITAC: BioMAP Diversity Plus: BE3C Assay for Interferon-inducible T-cell alpha chemoattractant (ITAC) Biomarker Activity (AID 2284279). As to conditions: primary human bronchial epithelial cells. In a few lines:
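ELISA read-out of I-TAC after 24 h chemical dosing of human lung primary bronchial epithelial cells; gain-of-signal fit vs DMSO baseline. Parallel SRB total-protein staining (0.1% SRB, 10% TCA fixation, 560 nm) assessed cytotoxicity.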

Read-out in test [11]: Interleukin-8 (IL8), CXCL8 (gene 3576)
The test can be described thus: BSK_BE3C_IL8: BioMAP Diversity Plus: BE3C Assay for Interleukin-8 (IL8) Biomarker Activity (AID 2284280). As to conditions: primary human bronchial epithelial cells. In a few lines: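 Primary human bronchial epithelial cells (BE3C system) were exposed to test chemical for 24 h, and IL-8 levels were then measured by ELISA. Activity was fitted in the positive (gain-of-signal) direction against a DMSO negative-control baseline.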

Read-out in test [12]: Epidermal growth factor receptor (EGFR), EGFR (gene 1956)
Briefly: BSK_BE3C_EGFR: BioMAP Diversity Plus: BE3C Assay for Epidermal growth factor receptor (EGFR) Biomarker Activity (AID 2284281). As to conditions: primary human bronchial epithelial cells. A digest of the protocol: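 Human primary bronchial epithelial cells were exposed to compound for 24 h, and cell-surface EGFR was then quantified by ELISA. Activity was fitted in the positive direction against the DMSO vehicle baseline.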

Read-out in another test: KRT18 (gene 3875)
Briefly: BSK_BE3C_Keratin818: BioMAP Diversity Plus: BE3C Assay for Keratin 818 Biomarker Activity (AID 2284282). As to conditions: primary human bronchial epithelial cells. A digest of the protocol: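 In this multiplexed primary-cell system, bronchial epithelial cells were dosed and harvested at 24 h. Keratin 8/18 was determined by ELISA and analysed for increases over DMSO controls.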

Read-out in test [13]: Matrix Metallopeptidase 9 (MMP9), MMP9 (gene 4318)
The test can be described thus: BSK_BE3C_MMP9: BioMAP Diversity Plus: BE3C Assay for Matrix Metallopeptidase 9 (MMP9) Biomarker Activity (AID 2284283). The following applies: primary human bronchial epithelial cells. A digest of the protocol:
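ELISA read-out of MMP-9 after 24 h compound exposure of human lung bronchial epithelial primary cells (BE3C). Fit in gain direction vs DMSO negative control; total protein by SRB in parallel cultures flagged overt cytotoxicity.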

Read-out in test [14]: Plasminogen activator inhibitor-1 (PAI1), SERPINE1 (gene 5054)
The test can be described thus: BSK_CASM3C_PAI1: BioMAP Diversity Plus: CASM3C Assay for Plasminogen activator inhibitor-1 (PAI1) Biomarker Activity (AID 2284284).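 Note: PAI-1 protein level measured by ELISA 24 h after dosing.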 The following applies: primary human coronary artery smooth muscle cells.

Read-out in test [15]: Monocyte Chemoattractant Protein-1 (MCP1), CCL2 (gene 6347)
The test can be described thus: BSK_hDFCGF_MCP1: BioMAP Diversity Plus: hDFCGF Assay for Monocyte Chemoattractant Protein-1 (MCP1) Biomarker Activity (AID 2284285). As to conditions: primary human foreskin fibroblasts. A digest of the protocol:
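MCP-1 ELISA readout was taken 24 hours after dosing primary human dermal fibroblasts in the hDFCGF system, with DMSO as baseline. Parallel sulforhodamine B staining of total protein tracked overt cytotoxicity.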

Read-out in test [16]: Intercellular Adhesion Molecule 1 (ICAM1), ICAM1 (gene 3383)
The test can be described thus: BSK_hDFCGF_ICAM1: BioMAP Diversity Plus: hDFCGF Assay for Intercellular Adhesion Molecule 1 (ICAM1) Biomarker Activity (AID 2284287). As to conditions: primary human foreskin fibroblasts. A digest of the protocol:
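ICAM-1 ELISA readout 24 h after dosing, DMSO as baseline, in human dermal foreskin fibroblast cultures. Cytotoxicity checked in parallel wells by SRB staining (0.1% SRB, 10% TCA fixation, 560 nm).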

Read-out in test [17]: TIMP metallopeptidase inhibitor 2 (TIMP2), TIMP2 (gene 7077)
Briefly: BSK_hDFCGF_TIMP2: BioMAP Diversity Plus: hDFCGF Assay for TIMP metallopeptidase inhibitor 2 (TIMP2) Biomarker Activity (AID 2284289). The following applies: primary human foreskin fibroblasts. In a few lines:
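Primary human foreskin fibroblasts in the hDFCGF system, dosed for 24 h; TIMP-2 level measured by ELISA, fitted in the positive direction against DMSO; cytotoxicity checked in parallel by sulforhodamine B total protein staining.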

Read-out in test [18]: Thrombomodulin, THBD (gene 7056)
The test can be described thus: BSK_LPS_Thrombomodulin: BioMAP Diversity Plus: LPS Assay for Thrombomodulin Biomarker Activity (AID 2284296). A digest of the protocol: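 Thrombomodulin on the surface of LPS-activated endothelial/PBMC co-cultures was quantified by ELISA at 24 hours post-dosing, with DMSO as baseline. Parallel SRB total-protein staining flagged overt cytotoxicity.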

Consider `Cc1c([N+](=O)[O-])c(C)c([N+](=O)[O-])c(C(C)(C)C)c1[N+](=O)[O-]`, for which the outcome was “inactive” in the test with Decorin, DCN (gene 1634); “inactive” in test [1]; “inactive” in [3]. The AC50 in [2] was 20 µM (active).
On to `COCC(=O)N(c1c(C)cccc1C)[C@H](C)C(=O)OC`, for which the outcome was “inactive” with Decorin, DCN (gene 1634); “inactive” in test [1]; “inactive” in test [2]; “inactive” in [3].
On to `CC(C)[C@@H](Nc1ccc(C(F)(F)F)cc1Cl)C(=O)OC(C#N)c1cccc(Oc2ccccc2)c1` (stereo partly drawn), for which the result in test [4], in [5], in [6] and in test [7] was inactive. Also, the AC50 in test [8] was 1.92 µM (active).
For the compound `Cc1cc(Cl)ccc1OC(C)C(=O)O` (stereo not drawn), the outcome with Decorin, DCN (gene 1634) is “inactive”; in [1], “inactive”; in test [2] it was “inactive”; in [3], “inactive”.
In the case of `O=[N+]([O-])c1ccc(Nc2ccccc2)cc1`, the outcome is “inactive” in the test with Decorin, DCN (gene 1634); “inactive” in test [1]; “inactive” in test [2]; “inactive” in test [3].
Regarding `CCCCCCCCCCCCN(C)C`, the outcome was “inactive” with Decorin, DCN (gene 1634); “inactive” in test [1]; “inactive” in [2]; “inactive” in test [3].
As to `C[C@]12CC[C@@H](O)C[C@@H]1CC[C@@H]1[C@@H]2CC[C@]2(C)C(=O)CC[C@@H]12`, the outcome was “inactive” with Decorin, DCN (gene 1634); “inactive” in test [1]; “inactive” in test [2]; “inactive” in test [3].
In the case of `OC(Cc1ccccc1Cl)(Cn1[nH]cnc1=S)C1(Cl)CC1` (stereo not drawn), the outcome with Decorin, DCN (gene 1634) is “inactive”; in test [2], “inactive”; in test [3] it was “inactive”; in test [4], “inactive”; in test [7], “inactive”. Besides, the AC50 in test [1] was 32.2 µM (active); in test [5] it was 43 µM (active); in test [6], 36 µM (active); in test [8] it was 17.5 µM (active).
With `CCCCOC(=O)COC(=O)c1ccccc1C(=O)OCCCC`, the outcome (in [9]; in test [10]; in test [11]; in test [12]; with KRT18 (gene 3875); in [13]) was inactive. Moreover, the outcome in test [14], in test [15], in test [16] and in test [17] was inactive. Further, in test [18], the outcome was “inactive [primary human HUVEC with PBMC]”.
Regarding `Cc1cc(Cl)ccc1N`, the outcome with Decorin, DCN (gene 1634) is “inactive”; in [1], “inactive”; in test [2], “inactive”; in test [3], “inactive”.
`Nc1ccc(N)cc1`: the outcome with Decorin, DCN (gene 1634) was “inactive”; in [1], “inactive”; in [2] it was “inactive”; in [3], “inactive”.
Consider `O=C(Cc1ccccc1)OCCc1ccccc1`, for which the result (in test [9]; in test [10]; in test [11]; in test [12]; with KRT18 (gene 3875); in test [13]) was inactive. Also, the result in test [14], in test [15], in test [16], in [17] and in [18] was inactive.

One may read the AC50 as the midpoint of the concentration-response curve, whichever way the signal moves.
